Source: PubChem
PD-1 reverse act – reversal of PD-1 mediated T-cell inhibition; primary human CD4 T cells, PD-L1 beads, CellTiter-Glo 96 h; activation, % (no concentration beside the values); 29,000 tested, under 10 active; AID 2316; call rule not given here;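 note: 0% = median vehicle wells and 100% = positive control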
NOMO-1 viab – STK33 inhibitor candidate reducing NOMO-1 cell viability | AID 2330 | 37,000 compounds, 7.5% hits | NOMO-1 AML viability, CellTiter-Glo luminescence, 72 h | inhibition, % (concentration not given with the values); in the data active = inhibition above about 80%; inconclusive = no clear call, values can overlap the other calls
STK33 kin inh – inhibitors of human STK33 kinase | ADP-Glo luminescence, MBP substrate | inhibition, % at 12.5 µM | 27,000 compounds, 0.44% hits | AID 2322; in the data active = inhibition above about 20%; inconclusive = no clear call, values can overlap the other calls
Target sequence (Q9BYT3 whole entry, looked up): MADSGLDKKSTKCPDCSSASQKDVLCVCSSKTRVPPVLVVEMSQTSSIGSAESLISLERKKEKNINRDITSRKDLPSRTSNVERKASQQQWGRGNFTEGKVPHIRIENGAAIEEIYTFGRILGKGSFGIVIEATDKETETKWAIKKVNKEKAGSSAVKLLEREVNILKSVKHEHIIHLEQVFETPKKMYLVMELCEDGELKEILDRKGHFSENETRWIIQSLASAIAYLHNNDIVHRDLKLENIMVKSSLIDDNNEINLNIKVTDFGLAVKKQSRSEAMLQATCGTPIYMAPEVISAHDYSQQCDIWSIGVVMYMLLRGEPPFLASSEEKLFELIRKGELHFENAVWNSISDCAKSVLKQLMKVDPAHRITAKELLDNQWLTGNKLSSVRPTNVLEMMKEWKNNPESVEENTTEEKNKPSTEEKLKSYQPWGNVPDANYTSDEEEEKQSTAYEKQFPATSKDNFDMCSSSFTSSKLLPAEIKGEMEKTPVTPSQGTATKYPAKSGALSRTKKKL
* = called active by the depositor; u = inconclusive; x = no result shown. Shown is part of a subset that was picked to be rich in hits.

SMILES | PD-1 reverse act | NOMO-1 viab | STK33 kin inh
O=C(Nc1ccc(S(=O)(=O)NCC2CCCO2)cc1)c1cc(-c2ccccc2)nc2ccccc12 (centres undefined) | 1.5 | 26.1 | 5.9
C[C@@H]1CN([C@H](C)CO)C(=O)c2cccc(NC(=O)Nc3ccc(C(F)(F)F)cc3)c2O[C@@H]1CN(C)Cc1ccc(Oc2ccccc2)cc1 | x | 106.6* | x
CC1(C)CC[C@]2(C(=O)O)CC[C@]3(C)C(=CCC4[C@@]5(C)CC[C@H](O[C@@H]6O[C@H](C(=O)O)[C@@H](O[C@@H]7OC[C@@H](O)[C@H](O)[C@H]7O)[C@H](O)[C@H]6O)C(C)(C)C5CC[C@]43C)C2C1 (some centres undefined) | -9.2 | 116.3* | -9.4
COc1ccc(NC(=O)CSc2nc(C)cc(C)n2)cc1 | -0.9 | -8.5 | -3.8
COc1ccc(CN(C)C[C@H]2OCCCC[C@@H](C)Oc3ccc(NC(=O)CCCCCC(=O)Nc4ccccc4N)cc3C(=O)N([C@H](C)CO)C[C@@H]2C)cc1 | -0.8 | 29.0 | x
C[C@@H]1O[C@@H](O[C@H]2[C@H](OC(=O)[C@]34CCC(C)(C)C[C@H]3C3=CCC5[C@@]6(C)C[C@H](O)[C@H](O[C@@H]7O[C@H](C(=O)O)[C@@H](O)[C@H](O)[C@H]7O)[C@@](C)(CO)C6[C@H](O)C[C@@]5(C)[C@]3(C)C[C@H]4O)O[C@@H](CO)[C@@H]2O)[C@H](O)[C@H](O)[C@H]1O[C@@H]1OC[C@@H](O)[C@H](O[C@H]2OC[C@](O)(CO)[C@H]2O)[C@H]1O (some centres undefined) | -3.2 | 17.9 | -4.0
O=C(CC1(O)C(=O)N(Cc2ccccc2)c2ccc(Cl)cc21)c1ccc2c(c1)OCCO2 (centres undefined) | 0.7 | 26.0 | 0.8
C[C@H](CO)N1C[C@H](C)[C@@H](CN(C)Cc2ccc(Oc3ccccc3)cc2)Oc2c(NS(=O)(=O)c3ccc(Cl)cc3)cccc2C1=O | -3.6 | 104.0* | x
Cc1cc(Cl)ccc1OCC(=O)Nc1ccccc1-c1nc2ccccc2s1 | x | 22.1 | 2.7
O=c1oc(-c2ccccn2)nc2ccccc12 | 2.5 | 0.0 | -0.4
Cc1ccc(S(=O)(=O)N2C(=O)CCC2C(=O)Nc2cc(C(F)(F)F)ccc2Cl)cc1 (centres undefined) | 0.5 | 12.6 | -1.1
Cc1coc(C)c1C(=O)CC1(O)C(=O)N(Cc2cccc3ccccc23)c2ccccc21 (centres undefined) | 1.0 | 40.0 | 0.2
CSc1sc(/C(C)=N\O)c2c1/C(=N\O)CC(C)(C)C2 | -1.5 | 41.1 | x
C=C(CO)C(=O)O[C@H]1C[C@@]2(C)OC(=O)/C(=C/C)[C@@]23CC[C@@](C)(O)CC(=O)[C@@]1(C(=C)C(=O)OC)O3 | x | x | 0.6
C[C@H](CO)N1C[C@H](C)[C@H](CN(C)Cc2ccc(Oc3ccccc3)cc2)Oc2ccc(NC(=O)Nc3cccc4ccccc34)cc2C1=O | -5.3 | 113.2* | 4.4
Cn1c(SCC(=O)n2c3c(c4ccccc42)CCCC3)nnc1-c1ccco1 | -3.5 | 109.0* | -0.5
COc1ccc(S(=O)(=O)N(C)C[C@@H]2Oc3ccc(NC(=O)Nc4ccc5c(c4)OCO5)cc3CC(=O)N([C@@H](C)CO)C[C@@H]2C)cc1 | x | 64.6 | -3.0
O=C1CCC(=O)N1CN(C(=O)C(F)(F)F)c1ccccc1 | 0.9 | 0.1 | x
Cn1c(O)c(C=Nc2cccc(CO)c2)c2ccccc21 | 0.6 | 25.5 | x
COc1cccc(NC(=O)CNC(=O)c2cccs2)c1 | -0.5 | -16.1 | 0.6
COc1ccc(NC(=O)Nc2ccc3c(c2)CC(=O)N([C@H](C)CO)C[C@H](C)[C@H](CN(C)S(=O)(=O)c2ccc(Cl)cc2)O3)cc1 | x | 122.5* | 3.0
COc1ccc(NC(=O)Nc2ccc3c(c2)CC(=O)N([C@H](C)CO)C[C@@H](C)[C@@H](CN(C)S(=O)(=O)c2ccc(Cl)cc2)O3)cc1 | -0.5 | 3.5 | 4.9
CCCC1=NN(C(=O)/C=C/c2cccs2)C(=O)C1Cc1c(F)cccc1Cl (centres undefined) | -0.7 | 52.3 | x
COc1ccc(N=Cc2c(O)ccc3oc4c(c23)CCCC4)cc1 | 0.3 | 99.3* | x
CCn1c(SCC(=O)Nc2cccc(C(C)=O)c2)nnc1-c1ccncc1 | 0.6 | 25.8 | 1.8
SMILES | PD-1 reverse act | NOMO-1 viab | STK33 kin inh
CS(=O)(=O)N1CCN(CC(O)Cn2c3ccc(Cl)cc3c3cc(Cl)ccc32)CC1 (centres undefined) | x | 20.2 | 1.3
COC(=O)COc1cccc(NC(=O)c2ccc(Cl)c(Cl)c2)c1 | -0.3 | 108.4* | -1.9
COc1ccccc1NC(=O)C1c2ccccc2Oc2ccccc21 | 0.1 | u | x
O=C1/C(=C/c2ccco2)N=C(c2ccccc2)N1/N=C/c1ccc(F)cc1 | -0.2 | 27.0 | x
O=C(CSc1nc(SCC(=O)c2ccccc2)c2ccccc2n1)c1ccccc1 | 0.5 | 41.4 | x
CC1CN(c2nc3ccccc3nc2SCC(=O)Nc2ccccc2)CC(C)O1 (centres undefined) | -1.6 | 87.8* | x
O=C(CSc1nnc(-c2ccc(Br)cc2)o1)Nc1cccc(C(=O)N2CCOCC2)c1 | x | 3.1 | -3.1
C[C@@H]1CN([C@@H](C)CO)C(=O)Cc2cc(NS(=O)(=O)c3ccc(F)cc3)ccc2O[C@@H]1CN(C)CC1CCCCC1 | -3.2 | u | -3.3
O=C1c2ccccc2C(=O)N1[C@H]1CCN(Cc2ccc(OCCO)cc2)C1 | x | x | 0.1
C[C@H]1CN([C@@H](C)CO)C(=O)c2cccc(NC(=O)Nc3ccccc3)c2O[C@@H]1CN(C)Cc1ccc2c(c1)OCO2 | -4.1 | 67.9 | x
COC(=O)COc1ccc(NC(=O)c2ccc(NC(C)=O)cc2)cc1 | -5.4 | 118.5* | 0.4
O=C(NCc1ccccn1)c1cc(-c2cccnc2)nc2ccc(Br)cc12 | x | 12.5 | -3.7
O=C(COc1ccc2c(-c3ccccc3)cc(=O)oc2c1)Nc1cc(C(F)(F)F)ccc1Cl | x | u | 14.1
C[C@H]1CN([C@@H](C)CO)C(=O)Cc2cc(NS(=O)(=O)c3ccc(Cl)cc3)ccc2O[C@@H]1CN(C)CC1CC1 | x | 9.4 | -1.2
C[C@H](CO)N1C[C@H](C)[C@@H](CN(C)Cc2ccc3c(c2)OCO3)Oc2c(NC(=O)Nc3ccc(F)cc3)cccc2C1=O | -4.0 | 72.3 | x
C[C@H](CO)N1C[C@H](C)[C@@H](CN(C)Cc2ccc(Oc3ccccc3)cc2)Oc2c(NC(=O)Nc3ccc4c(c3)OCO4)cccc2C1=O | x | 60.0 | x
C[C@@H]1CN([C@@H](C)CO)C(=O)Cc2cc(NS(=O)(=O)c3ccc(Cl)cc3)ccc2O[C@@H]1CN(C)CC1CC1 | x | 7.5 | -0.7
O=C(CC1NCCNC1=O)Nc1ccc(F)cc1 (centres undefined) | 0.8 | 0.6 | -2.3
Cc1ccc(NC(=O)Cn2nc([N+](=O)[O-])cc2C)cc1 | x | 4.8 | -2.0
C[C@@H]1CN([C@H](C)CO)C(=O)c2cccc(NS(=O)(=O)c3ccc(Cl)cc3)c2O[C@H]1CN(C)Cc1ccc(Oc2ccccc2)cc1 | 4.6 | 49.6 | x
CC(=O)OC[C@H]1O[C@@H](Oc2ccccc2COC(=O)C2(O)C=CCCC2=O)[C@H](OC(C)=O)[C@@H](O)[C@@H]1O (some centres undefined) | 0.5 | 57.5 | -1.9
Nc1nc(-c2ccncc2)ncc1S(=O)(=O)Cc1ccco1 | 0.2 | 17.8 | 1.6
Cc1cc(C)c(CN(C)C)c(O)c1 | 0.2 | 14.8 | x
C[C@H]1CN([C@@H](C)CO)C(=O)Cc2cc(NS(=O)(=O)c3ccc(Cl)cc3)ccc2O[C@@H]1CN(C)CC1CCCCC1 | x | 119.5* | 0.8
O=C(Nc1cc(C(F)(F)F)cc(C(F)(F)F)c1)C(=S)NCCNc1cccc2ccccc12 | 0.8 | 65.4 | x
CN1CCc2c(-c3cccs3)nc(OCc3ccccc3Br)c(C#N)c2C1 | -11.7 | 97.4* | x
COC(=O)c1ccc(Cl)c(NC(=O)CN(c2cccc(F)c2)S(C)(=O)=O)c1 | -0.8 | u | 1.8
CC(=O)c1cn(CC(=O)Nc2cccc(C(F)(F)F)c2)c2ccccc12 | -0.9 | 51.8 | -1.7
